This is a sample that favours compounds with a hit; in the whole collection about 1.6% have one here.
KCNQ2 inh: inhibitors of rat KCNQ2 potassium channel | O88943 | CHO-K1 KCNQ2, FluxOR thallium flux, 20 min; stronger effect = lower value | B-score at 10 µM | hit rate 1.1% among 310,000;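 active = fluorescence ratio B-score at most minus 3 library SDs, with starting brightness B-score within 2 library SDs, cut at about -5.5 in these data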
KCNQ2 pot: enhances the rat KCNQ2 potassium channel | O88943 | CHO-K1 KCNQ2, FluxOR thallium flux fluorescence; stronger effect = higher value | B-score at 10 µM | hit rate 0.54% among 310,000;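 active = fluorescence ratio B-score at least 3 SD of library B-scores, with initial fluorescence B-score within 3 of them, cut at about 5.3 in these data; same plate scores as AID 2156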;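 note: B-score of peak minus minimum over baseline fluorescence ratio after K+ and Tl+ stimulus; positive B-score means potentiation of KCNQ2 with more thallium influx and brighter signal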
Kir21 confirm: confirmation of mouse Kir2.1 potassium channel inhibitors | shares compounds with KCNQ2 pot | hit rate 41% among 2,300 | Tl flux remaining, % of negative control (stronger effect = lower value), % at 10 µM | AID 2032 | Kir2.1-expressing cells, FluxOR thallium flux fluorescence; stronger effect = lower value;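 active = Primary-screen hit whose thallium flux fell at least 3 control SD below untreated wells in both duplicates, with normal baseline fluorescence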;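 note: 0% = blank wells without stimulus and 100% = stimulated no-compound controls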
HEK293 ctr: counter-screen for Kir2.1 inhibitors: effect in parental HEK293 cells; shares compounds with KCNQ2 pot; FluxOR thallium flux fluorescence; 0% = unstimulated blank wells; FluxOR signal as % of negative control (100 = no effect), % at 10 µM; hit rate 19% among 2,300; AID 2105;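 active = dye signal at least 3 control SD above or below untreated wells in both duplicates, raw fluorescence within 3, either direction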;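 note: percent is based on the flux ratio of peak minus minimum fluorescence over baseline F0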
CHO-K1 ctr: alters thallium flux in parental CHO-K1 cells, KCNQ2 counter-screen | AID 2282 | activity increase over 3SD of controls, % at 10 µM | FluxOR thallium flux fluorescence; zero = vehicle mean+3SD, 100% = vehicle-minus-blank window | shares compounds with KCNQ2 pot | hit rate 43% among 1,200;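 active = signal rise of at least 3 SD above the untreated control mean, in both duplicate wells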;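 note: counter screen of KCNQ2 potentiator hits so any rise reflects channel-independent effects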
KCNQ1 pot spec: selectivity of KCNQ2 potentiators: effect on human KCNQ1 | shares compounds with KCNQ2 pot | CHO KCNQ1 stable, FluxOR thallium flux fluorescence; beyond 3SD, as % of vehicle-control signal | hit rate 28% among 1,200 | activation over 3SD threshold, % at 10 µM;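 active = fluorescence ratio rise of at least 3 SD of vehicle wells above their mean, in both replicate wells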;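 note: 0% = vehicle mean plus 3 SD and 100% = vehicle minus unstimulated blank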
Target sequence (P51787 whole entry, looked up): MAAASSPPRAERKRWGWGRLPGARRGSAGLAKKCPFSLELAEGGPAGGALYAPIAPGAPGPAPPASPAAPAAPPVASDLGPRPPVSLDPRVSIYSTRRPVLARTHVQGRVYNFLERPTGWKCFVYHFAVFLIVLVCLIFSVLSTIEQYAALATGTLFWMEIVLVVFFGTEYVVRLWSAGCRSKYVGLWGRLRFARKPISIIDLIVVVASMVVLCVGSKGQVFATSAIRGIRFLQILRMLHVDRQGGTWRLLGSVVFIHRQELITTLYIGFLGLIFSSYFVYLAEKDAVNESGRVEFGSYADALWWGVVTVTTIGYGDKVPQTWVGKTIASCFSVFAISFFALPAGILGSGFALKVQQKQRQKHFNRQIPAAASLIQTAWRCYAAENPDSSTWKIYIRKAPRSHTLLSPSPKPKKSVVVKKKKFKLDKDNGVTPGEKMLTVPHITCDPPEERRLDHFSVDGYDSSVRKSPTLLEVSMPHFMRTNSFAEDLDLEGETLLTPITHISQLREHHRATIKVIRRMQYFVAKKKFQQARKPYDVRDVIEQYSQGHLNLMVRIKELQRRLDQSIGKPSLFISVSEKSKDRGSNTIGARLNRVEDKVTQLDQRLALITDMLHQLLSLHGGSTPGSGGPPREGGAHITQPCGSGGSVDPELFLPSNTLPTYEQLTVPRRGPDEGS
KCNQ2 pot conf: confirmation of rat KCNQ2 potassium channel potentiators; shares compounds with KCNQ2 pot; CHO-KCNQ2 cells, FluxOR thallium flux fluorescence; potentiation, less the hit threshold, % at 10 µM; hit rate 68% among 1,200; AID 2287;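 active = fluorescence ratio rising 3 SD or more over the vehicle control mean in both replicates, plus primary screen hit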;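 note: peak minus minimum thallium fluorescence divided by baseline after K/Tl stimulus; 0% = vehicle mean plus 3 SD and 100% = vehicle minus unstimulated blank difference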
Kir21 spec: mouse Kir2.1 off-target activity of KCNQ2 potentiators. activity over 3SD threshold, % at 10 µM. hit rate 2% among 1,200. AID 2345. HEK293 Kir2.1, FluxOR thallium flux fluorescence. shares compounds with KCNQ2 pot;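 active = fluorescence ratio rise of at least 3 SD above the vehicle-control mean, seen in both replicates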;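 note: 0% = vehicle mean plus 3 SD and 100% = vehicle minus no-stimulus blank window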
KCNQ2 W236L pot: potentiates the retigabine-insensitive rat KCNQ2 W236L mutant channel | hit rate 10% among 940 | current increase over 3SD of negative controls (%), stronger effect = higher value, % at 25 µM | CHO KCNQ2-W236L, automated patch clamp current | shares compounds with KCNQ2 pot;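 active = current increase at least 3 SD of the untreated controls above them in both duplicate recordings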
* marks the source's active call; other numbers are inactive results; i = inactive; x = no result shown.

SMILES | KCNQ2 inh | KCNQ2 pot | Kir21 confirm | HEK293 ctr | others
CCN(CC)CC(=O)Nc1ccccc1SCC(=O)Nc1ccsc1C(=O)OC | i | x | x | x
CN1CCc2c(n(CC(O)CNCc3ccccc3)c3ccccc23)C1=O (stereo not given) | i | x | 71.5%* | i
CC(C)CCN(Cc1ccco1)S(=O)(=O)c1csc(C(N)=O)c1 | i | x | 58.5%* | i
COc1ccc(C(=O)Nn2c(C)nc3ccccc3c2=O)cc1OC | i | x | x | x
Clc1ccc(CN2CCC(Cc3ccccc3)CC2)cc1 | i | x | x | x
CCOc1ccc(Nc2nc(N)nc(CCl)n2)cc1 | i | 0.03 | x | x
O=S1(=O)C=C(Oc2ccc(F)cc2)c2ccccc21 | i | 0.45 | x | x
Cc1ccc(SCC(=O)Nc2ccccc2N2CCOCC2)cc1 | i | x | 47.5%* | i
CCC(C(=O)NCC1CCCO1)n1nc(C)c2sc3ccccc3c2c1=O (stereo not given) | i | 0.02 | x | x
O=C(CSc1nc(-c2ccco2)cc(C(F)(F)F)n1)N1CCN(c2cccc(Cl)c2)CC1 | i | 7.93* | i | 76.0%* | CHO-K1 ctr=15.1*;KCNQ1 pot spec=60.0*;KCNQ2 pot conf=-15.5;Kir21 spec=-44.3
CS(=O)(=O)c1ccc(C(=O)NC(Cc2ccccc2)c2ccccc2)cc1 (stereo not given) | i | x | x | x
Cc1ccc(CC(=O)NCC2CCCCC2)cc1 | i | 7.49* | i | i | CHO-K1 ctr=46.8*;KCNQ1 pot spec=-25.9;KCNQ2 pot conf=-10.8;Kir21 spec=-23.1
COc1ccc(-c2csc(NC(=O)c3ccccc3Br)c2C(=O)O)cc1 | i | 1.77 | x | x
COCCNC(=O)/C(C#N)=C/c1c(N2CCN(C)CC2)nc2ccccn2c1=O | i | 0.39 | x | x
CN(C)CCN(Cc1ccccc1)C(=O)[C@H](Cc1ccccc1)N1C(=O)c2ccccc2C1=O | i | 0.91 | 69.0%* | i
N=C1/C(=C\c2ccc(-c3cc(Cl)cc(Cl)c3)o2)C(=O)N=C2SC=C(c3ccccc3)N12 | i | 0.75 | x | x
O=C1/C(=C2\C(=O)N(Cc3ccc(F)cc3)c3ccccc32)SC(=S)N1CCS(=O)(=O)O | i | x | x | x
Cc1nn(Cc2ccccc2)c(Cl)c1C(=O)OCc1nnc(-c2ccccc2)o1 | i | 0.79 | x | x
CCOC(=O)c1c(CSc2ccsc2)n(C)c2cc(Br)c(O)c(CN(C)C)c12 | i | x | 60.5%* | 66.5%*
O=C(NC(=S)Nc1ccccc1Cl)c1csnn1 | i | 14.7* | i | 408.0%* | CHO-K1 ctr=78.9*;KCNQ1 pot spec=-18.9;KCNQ2 pot conf=71.8*;Kir21 spec=-18.3;KCNQ2 W236L pot=i
Cc1noc(C)c1CSc1ncnc2sc(C)c(C)c12 | i | 1.15 | x | x
COc1ccc(C2=NN(S(C)(=O)=O)C(c3cccs3)C2)cc1OC (stereo not given) | i | x | x | x
O=C(CCNC(=O)c1ccc(Cl)cc1)Nc1c(F)c(F)cc(F)c1F | i | 1.17 | x | x
O=C(Nc1ccc(OCc2ccccc2)cc1)Nc1cccnc1 | i | 7.23* | i | i | CHO-K1 ctr=-24.6;KCNQ1 pot spec=63.7*;KCNQ2 pot conf=11.3*;Kir21 spec=-30.7;KCNQ2 W236L pot=i
CC(=O)c1cn(Cc2ccccc2)c(=O)[nH]c1=O | i | x | x | x
SMILES | KCNQ2 inh | KCNQ2 pot | Kir21 confirm | HEK293 ctr | others
Cc1ccc(Cl)cc1NC(=O)[C@@H]1CCC(=O)N1C1OC(=O)c2ccccc21 (stereo not given in full) | i | 2.87 | x | x
Cc1nc(C(=O)N2CCc3c([nH]c4ccccc34)C2c2cc(F)ccc2F)cs1 (stereo not given) | i | x | x | x
CC(C)NCC(O)Cn1c2c(c3ccccc31)CCc1c-2cnn1-c1ccccc1 (stereo not given) | i | x | 54.0%* | i
COC(=O)c1c(NS(=O)(=O)c2ccc3ccccc3c2)sc2c1CCCC2 | i | 6.43* | i | i | CHO-K1 ctr=-4.5;KCNQ1 pot spec=-10.8;KCNQ2 pot conf=-17.4;Kir21 spec=-35.6
Cc1sc2nc(C(C)C)nc(SCC(=O)N3CCOCC3)c2c1C | i | 12.2* | i | i | CHO-K1 ctr=5.3*;KCNQ1 pot spec=-17.6;KCNQ2 pot conf=34.3*;Kir21 spec=-38.1;KCNQ2 W236L pot=i
CC(NC(=O)c1ccc(Br)cc1)c1ccccc1 (stereo not given) | i | 2.61 | x | x
CCN(CC(=O)Nc1ccc(OC)cc1)C(=O)c1oc2c(Cl)cccc2c1C | i | 0.26 | x | x
COCCN(C(=O)Cc1cccs1)C(C(=O)NCc1ccc(OC)cc1)c1ccc(C)cc1 (stereo not given) | i | 0.07 | x | x
CC1CN(CCC(=O)Nc2ccccc2F)CC(C)O1 (stereo not given) | i | x | x | x
O=[N+]([O-])c1ccc(N/N=C/c2ccccc2O)cc1 | i | 7.86* | i | 74.0%* | CHO-K1 ctr=56.3*;KCNQ1 pot spec=-19.5;KCNQ2 pot conf=-23.6;Kir21 spec=-43.5
Cc1cc(C)c(NC(=O)C2CC3CCC2C3)c(C)c1 (stereo not given) | i | 27.5* | i | i | CHO-K1 ctr=-6.5;KCNQ1 pot spec=-12.2;KCNQ2 pot conf=112.3*;Kir21 spec=-21.1;KCNQ2 W236L pot=i
O=[N+]([O-])c1ccc(NNS(=O)(=O)c2cc(Cl)ccc2Cl)nc1 | i | 1.4 | x | x
Cc1[nH]c(-c2ccccn2)nc(=S)c1Cl | i | 11.1* | i | 298.5%* | CHO-K1 ctr=-8.9;KCNQ1 pot spec=-7.2;KCNQ2 pot conf=42.5*;Kir21 spec=-18.4;KCNQ2 W236L pot=i
Cc1ccc(CNC(=O)Nc2ccc(C)cc2)cc1 | i | 2.51 | x | x
Cc1cccc(C(=O)NCCc2nnc(SCC(=O)Nc3cccc(C(=O)O)c3)n2C)c1 | i | x | x | x
N#CCC(=O)N/N=C\c1cc(Br)ccc1OC/C=C/c1ccccc1 | i | x | x | x
O=C(CN=C1NC(=O)C(c2ccccc2)(c2ccccc2)N1)NCc1ccc(F)cc1 | i | x | x | x
Cc1cccc(OCC(=O)NC2CCCC2)c1 | i | 0.59 | x | x
Cc1nn(C)c(C(=O)NC(=S)Nc2ccc([N+](=O)[O-])cc2)c1Cl | i | 8.44* | i | 132.5%* | CHO-K1 ctr=-19.3;KCNQ1 pot spec=-9.4;KCNQ2 pot conf=0.7*;Kir21 spec=-28.2;KCNQ2 W236L pot=i
Cc1ccc(CNC(=O)c2sc3nc4c(c(C(F)(F)F)c3c2N)CCC4)cc1 | i | x | x | x
CCOC(=O)c1c(NS(=O)(=O)c2ccc(Br)cc2)sc2c1CCC2 | i | 18.1* | i | 255.0%* | CHO-K1 ctr=41.4*;KCNQ1 pot spec=86.6*;KCNQ2 pot conf=58.9*;Kir21 spec=-26.1;KCNQ2 W236L pot=i
Cc1cccc(NC(=O)CSc2nc3nc(C)cc(C)n3n2)c1 | i | x | x | x
CS(=O)(=O)N(Cc1ccccc1)c1ccc(C(=O)Nc2ccc(C(N)=O)cc2)cc1 | i | x | i | i
Cc1cc(C)cc(N(CC(=O)NC(C)(C)C)C(=O)CNC(=O)c2cccs2)c1 | i | x | x | x
CCOC(=O)C1CCCN(C(=O)c2ccc3nc(-c4cccc(OC)c4)oc3c2)C1 (stereo not given) | i | x | x | x

Bioassay records (PubChem)
